Laboratory results from the supplement of paper PMC12494721.
Where a name gives a salt, the structure may show the parent alone.

Columns and labels:
Conditions in all cases: incubation time: 27 h, anaerobic, 37 °C;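 for the amine columns active = adjusted P below 0.05 in both replicates with a change the same way and a mean fold change under 0.8 or over 1.25; inactive = the rest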
[1] = test system: Clostridium sporogenes DSM 1664; assay: growth (OD595) fold change vs plate DMSO controls (fold change (ratio)); higher = more growth
How it was run: (§1)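 The measure reported is growth, taken as fold change against the median of DMSO controls on the same plate. Anaerobic mGAM cultures in 96-well plates (27 h, 37 °C) were read at 595 nm, blank-subtracted, corrected for compound background using 20 µM compound solutions in water, and multiplied by a calibration factor of 5 to give OD. Any fold change above 1.5 became NA, and 2 biological replicates were averaged.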

Escherichia coli IAI1 [2] = assay: as above
How it was run: as §1

[3] = test system: Klebsiella aerogenes DSM 30053; assay: as above
How it was run: as §1

[4] = test system: Ruminococcus gnavus DSM 108212; assay: as above
How it was run: as §1

[5] = test system: Klebsiella aerogenes DSM 30053; assay: fold change of Histamine concentration vs plate DMSO controls (fold change (ratio)); higher = more amine produced, active = hit call of the paper (significant change in both replicates, either direction)
How it was run: (§2)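 In 80 µL wells, cultures of four gut bacterial strains in mGAM started at OD 0.1 before a 1:1 dilution and grew anaerobically at 37 °C for 27 h. Compounds were added to 20 µM final, except sweeteners at 50 µM final. After extraction of whole cultures with cold acetonitrile/methanol plus 0.1% formic acid and centrifugation, amines were measured by LC–triple-quadrupole MS in dynamic MRM mode against external calibration curves, with within-batch drift correction. Values give fold change over DMSO controls on the same plate, averaged across 2 biological replicates.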

[6] = test system: Clostridium sporogenes DSM 1664; assay: fold change of Tryptamine concentration vs plate DMSO controls (fold change (ratio)); higher = more amine produced, active = hit call of the paper (significant change in both replicates, either direction)
How it was run: as §2

[7] = test system: Ruminococcus gnavus DSM 108212; assay: as above
How it was run: as §2

Escherichia coli IAI1 [8] = assay: fold change of Putrescine concentration vs plate DMSO controls (fold change (ratio)); higher = more amine produced, active = hit call of the paper (significant change in both replicates, either direction)
How it was run: as §2

[9] = test system: Klebsiella aerogenes DSM 30053; assay: as above
How it was run: as §2

Escherichia coli IAI1 [10] = assay: fold change of Cadaverine concentration vs plate DMSO controls (fold change (ratio)); higher = more amine produced, active = hit call of the paper (significant change in both replicates, either direction)
How it was run: as §2

[11] = test system: Klebsiella aerogenes DSM 30053; assay: as above
How it was run: as §2

[12] = test system: Ruminococcus gnavus DSM 108212; assay: fold change of 2-Phenylethylamine concentration vs plate DMSO controls (fold change (ratio)); higher = more amine produced, active = hit call of the paper (significant change in both replicates, either direction)
How it was run: as §2

| SMILES | growth [1] | growth (Escherichia coli IAI1 [2]) | growth [3] | growth [4] | fold change of Histamine concentration [5] | fold change of Tryptamine concentration [6] | fold change of Tryptamine concentration [7] | fold change of Putrescine concentration (Escherichia coli IAI1 [8]) | fold change of Putrescine concentration [9] | fold change of Cadaverine concentration (Escherichia coli IAI1 [10]) | fold change of Cadaverine concentration [11] | fold change of 2-Phenylethylamine concentration [12] |
| --- | --- | --- | --- | --- | --- | --- | --- | --- | --- | --- | --- | --- |
| CC[N+]1(CC)CCC(=C(c2ccccc2)c2ccccc2)C1C (stereo not given) [Prifinium Bromide] (20 µM) | 1.1 | 1.08 | 1.04 | 0.925 | 0.982 (inactive) | 1.02 (inactive) | 0.907 (inactive) | 1.07 (inactive) | 1 (inactive) | 0.989 (inactive) | 1.01 (inactive) | 0.85 (inactive) |
| CC(N)(Cc1ccc(O)c(O)c1)C(=O)O (stereo not given) [(L) Methyldopa] (20 µM) | 0.936 | 0.99 | 1 | 0.89 | 1.06 (inactive) | 1 (inactive) | 1.11 (inactive) | 0.882 (inactive) | 1.06 (inactive) | 0.965 (inactive) | 1.07 (inactive) | 1.26 (active) |
| Cc1ccnc(NS(=O)(=O)c2ccc(N)cc2)n1 [Sulfamerazine] (20 µM) | 0.951 | 1.06 | 1.07 | 1.06 | 0.995 (inactive) | 0.975 (inactive) | 0.995 (inactive) | 1 (inactive) | 0.999 (inactive) | 1.01 (inactive) | 1.02 (inactive) | 0.97 (inactive) |
| C[C@@H](O)[C@H]1C(=O)N2C(C(=O)O)=C(SCCNC=N)C[C@H]12 [Imipenem] (20 µM) | 0.318 | 1.08 | 0.85 | 0.0868 | 0.772 (inactive) | 0.0417 (active) | 0.0408 (active) | 0.971 (inactive) | 1.03 (inactive) | 1.65 (active) | 1 (inactive) | 0.0463 (active) |
| CC(C)(C)NC[C@H](O)c1ccc(O)c(CO)c1 [Levalbuterol hydrochloride] (20 µM) | 0.932 | 0.976 | 1.01 | 0.865 | 0.991 (inactive) | 0.99 (inactive) | 0.89 (inactive) | 1.24 (inactive) | 0.996 (inactive) | 0.974 (inactive) | 0.994 (inactive) | 0.861 (inactive) |
| Cc1cn([C@H]2C=C[C@@H](CO)O2)c(=O)[nH]c1=O [Stavudine] (20 µM) | 0.967 | 0.807 | 0.99 | 0.994 | 1.04 (inactive) | 0.97 (inactive) | 1.01 (inactive) | 0.927 (inactive) | 1.04 (inactive) | 1.21 (inactive) | 0.991 (inactive) | 1.02 (inactive) |
| COC(=O)[C@H](Cc1ccccc1)NC(=O)[C@H](CC(=O)O)NCCC(C)(C)C [Neotame] (50 µM) | 1.05 | 1 | 1.04 | 1.07 | 0.99 (inactive) | 1.05 (inactive) | 1.01 (inactive) | 1.01 (inactive) | 1.01 (inactive) | 0.933 (inactive) | 1.02 (inactive) | 1.02 (inactive) |
| C#CCN[C@@H]1CCc2ccccc21 [Rasagiline] (20 µM) | 0.963 | 0.959 | 0.993 | 0.87 | 1.02 (inactive) | 1.03 (inactive) | 1.02 (inactive) | 0.965 (inactive) | 0.981 (inactive) | 1.02 (inactive) | 0.974 (inactive) | 1.03 (inactive) |
| COc1nc(C)nc(Cl)c1NC1=NCCN1 [Moxonidine] (20 µM) | 1.05 | 0.991 | 0.981 | 1.01 | 1.07 (inactive) | 1 (inactive) | 1.04 (inactive) | 1 (inactive) | 1.01 (inactive) | 1.01 (inactive) | 0.991 (inactive) | 1.07 (inactive) |
| CCOC(=O)C(C)(C)Oc1ccc(Cl)cc1 [Clofibrate] (20 µM) | 1.24 | 1.23 | 1.03 | 0.977 | 1.07 (inactive) | 1.04 (inactive) | 1 (inactive) | 1.18 (inactive) | 1.03 (inactive) | 0.919 (inactive) | 0.996 (inactive) | 0.97 (inactive) |
| Cc1ccc(-c2ncc(Cl)cc2-c2ccc(S(C)(=O)=O)cc2)cn1 [Etoricoxib] (20 µM) | 1.04 | 1.02 | 1.14 | 0.73 | 0.814 (inactive) | 1.16 (inactive) | 1.1 (inactive) | 1.05 (inactive) | 0.959 (inactive) | 0.905 (inactive) | 1.03 (inactive) | 1.19 (inactive) |
| CNCC[C@@H](Oc1ccccc1C)c1ccccc1 [Tomoxetine hydrochloride] (20 µM) | 1.11 | 1.01 | 0.98 | 1.1 | 0.978 (inactive) | 1.1 (inactive) | 1 (inactive) | 0.969 (inactive) | 0.968 (inactive) | 0.989 (inactive) | 1 (inactive) | 1.05 (inactive) |
| CCCCCN(CCCCC)C(=O)C(CCC(=O)O)NC(=O)c1ccc(Cl)c(Cl)c1 (stereo not given) [Lorglumide sodium salt] (20 µM) | 0.981 | 1.02 | 1.02 | 1.01 | 0.987 (inactive) | 0.763 (active) | 0.94 (inactive) | 1.07 (inactive) | 1.01 (inactive) | 1.03 (inactive) | 1.01 (inactive) | 0.919 (inactive) |
| C[C@]12CCC(=O)C=C1C=C[C@@H]1[C@@H]2CC[C@@]2(C)[C@H]1CC[C@@]21CCC(=O)O1 [Canrenone] (20 µM) | 1.01 | 1.03 | 1.01 | 1.03 | 0.908 (inactive) | 1 (inactive) | 1.12 (inactive) | 0.86 (inactive) | 0.967 (inactive) | 0.878 (inactive) | 1.02 (inactive) | 1.14 (inactive) |
| CNC(=O)OCc1cccc(COC(=O)NC)n1 [Pyricarbate] (20 µM) | 0.9 | 1.02 | 1.03 | 1.02 | 0.976 (inactive) | 0.953 (inactive) | 1.03 (inactive) | 1.03 (inactive) | 0.995 (inactive) | 1.05 (inactive) | 0.995 (inactive) | 1.06 (inactive) |
| CCCCCCOc1ccccc1C(N)=O [Exalamide] (20 µM) | 1.34 | 0.997 | 1.03 | 1.23 | 0.934 (inactive) | 0.949 (inactive) | 0.95 (inactive) | 0.952 (inactive) | 1.01 (inactive) | 1.03 (inactive) | 0.997 (inactive) | 0.936 (inactive) |
| CCCCC1(COC(=O)CCC(=O)O)C(=O)N(c2ccccc2)N(c2ccccc2)C1=O [Suxibuzone] (20 µM) | 0.913 | 1.04 | 1.06 | 1.12 | 0.877 (inactive) | 1.07 (inactive) | 0.929 (inactive) | 0.993 (inactive) | 0.987 (inactive) | 0.957 (inactive) | 1 (inactive) | 0.906 (inactive) |
| CC(C)(C)NCC(O)CSc1nc(-c2ccc(C(N)=O)s2)cs1 (stereo not given) [Arotinolol hydrochloride] (20 µM) | 1.07 | 1.02 | 1.02 | 1.01 | 1.01 (inactive) | 1.01 (inactive) | 1.05 (inactive) | 0.978 (inactive) | 1 (inactive) | 0.928 (inactive) | 0.989 (inactive) | 1.1 (inactive) |
| CC(C)(C)NC[C@H](O)COc1nsnc1N1CCOCC1 [Timolol maleate salt] (20 µM) | 1 | 1.03 | 1.02 | 1.01 | 1.04 (inactive) | 1.03 (inactive) | 0.991 (inactive) | 1.12 (inactive) | 1.01 (inactive) | 1.02 (inactive) | 1 (inactive) | 0.997 (inactive) |
| CC1Cc2ccccc2N1NC(=O)c1ccc(Cl)c(S(N)(=O)=O)c1 (stereo not given) [Indapamide] (20 µM) | 1.04 | 1.02 | 0.929 | 0.659 | 1 (inactive) | 1.01 (inactive) | 1.01 (inactive) | 1 (inactive) | 1 (inactive) | 0.977 (inactive) | 1 (inactive) | 1.03 (inactive) |
| CC(=O)Oc1ccccc1C(=O)Oc1ccccc1C(=O)O [Acetylsalicylsalicylic acid] (20 µM) | 1.05 | 1 | 0.995 | 0.881 | 1.02 (inactive) | 1.01 (inactive) | 1.06 (inactive) | 1.01 (inactive) | 0.998 (inactive) | 0.983 (inactive) | 1.01 (inactive) | 1.11 (inactive) |
| CCOc1cc(N)c(Cl)cc1C(=O)NCC1CN(Cc2ccc(F)cc2)CCO1 (stereo not given) [Mosapride] (20 µM) | 1.14 | 0.963 | 0.978 | 1.08 | 1.05 (inactive) | 1.03 (inactive) | 0.938 (inactive) | 0.985 (inactive) | 1.02 (inactive) | 0.998 (inactive) | 0.992 (inactive) | 0.936 (inactive) |
| CN(C)CCn1nnnc1SCC1=C(C(=O)O)N2C(=O)[C@@H](NC(=O)Cc3csc(N)n3)[C@H]2SC1 [Cefotiam hydrochloride] (20 µM) | 0 | 0.00521 | 1.05 | 0.248 | 1.27 (inactive) | 0.0154 (active) | 0.0411 (active) | 0.121 (active) | 1.08 (inactive) | 0.522 (active) | 1.14 (inactive) | 0.0464 (active) |
| CN1CCCN(C(c2ccccc2)c2ccc(Cl)cc2)CC1 (stereo not given) [Homochlorcyclizine dihydrochloride] (20 µM) | 1.12 | 0.99 | 1 | 0.861 | 0.994 (inactive) | 0.989 (inactive) | 0.918 (inactive) | 1.03 (inactive) | 1.01 (inactive) | 0.885 (inactive) | 1.01 (inactive) | 0.983 (inactive) |
| CC(=O)NS(=O)(=O)c1ccc(NC(=O)c2ccccc2C(=O)O)cc1 [Phthalylsulfacetamide] (20 µM) | 0.948 | 0.995 | 1.03 | 0.929 | 1.04 (inactive) | 1.05 (inactive) | 1.03 (inactive) | 1.03 (inactive) | 1.01 (inactive) | 1.02 (inactive) | 0.992 (inactive) | 1.02 (inactive) |
